In all, about 190,000 compounds went through this assay and about 1,900 (1%) were called active.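 How the source made its calls: active means percentage of spot-positive cells more than 3 SD above its plate mean, without a fluorescence outlier flag or 80% toxicity; inconclusive means no clear call, values can overlap the other calls; inactive means the rest.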 The list comes from a sample in which actives are over-represented; it also holds similar structures and randomly drawn compounds.

The experiment in a line: GFP-LC3 puncta formation changes – imaging, high-content, MEF GFP-LC3, primary screen (AID 463193).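 On % cells with GFP-LC3 spots: spot-positive cell cutoff set from DMSO-treated cells.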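 On toxicity: cell loss after 18 h compound exposure.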 Particulars: autophagy, at 10 µM; % cells with GFP-LC3 spots: stronger effect = higher value; toxicity: measured here: cell loss, nuclei count.
As for `O=C1CCC(=O)N1c1ccc(NCCc2ccccc2F)c([N+](=O)[O-])c1`, the % cells with GFP-LC3 spots is 1.23% (inactive) and the toxicity was 31.5%.
In the same order, the values of `CCOc1ccc(CN2CCN(Cc3ccc(C)o3)CC2CCO)cc1` (stereo unspecified) are 0.14% (inactive) and -9.23%.
Take `Cc1cc([N+](=O)[O-])nn1Cc1ccc(F)cc1`: the % cells with GFP-LC3 spots is 11.8% (inactive) and the toxicity worked out at 3.65%.
As to `CCCCCC1CCC(c2nnc(SCC(C)=O)o2)CC1` (stereo unspecified), the % cells with GFP-LC3 spots was 10.7% (active) and the toxicity was -6.19%.
With `Cn1c(N)c(C(=O)COC(=O)c2cnc(Cl)c(Cl)c2)c(=O)n(C)c1=O`, the % cells with GFP-LC3 spots is 0.712% (inactive) and the toxicity worked out at 15.7%.
For the compound `C/C(=N\NC(=O)c1ccc(NS(=O)(=O)c2cccs2)cc1)c1ccc2ccccc2c1`, the % cells with GFP-LC3 spots is 20.7% (inactive) and the toxicity is -14.3%.
As for `C/C(=N/Nc1ccc(Cl)cc1)c1cnnc(-c2ccccc2)n1`, the % cells with GFP-LC3 spots was 45.6% (active) and the toxicity was -1.98%.
`COc1ccc(NC(=O)Cn2c(=O)n(Cc3ccco3)c(=O)c3ccccc32)cc1`: the % cells with GFP-LC3 spots was 3.23% (inactive) and the toxicity amounted to -0.177%.
In the case of `COC(=O)c1sc(N)c(C(=O)OC)c1COC(=O)CNS(=O)(=O)c1ccc(C)cc1`, the % cells with GFP-LC3 spots is 2.17% (inactive) and the toxicity stood at -4.43%.
As to `CCCOC(=O)c1[nH]c2c(c1C)C(=O)CC(c1cccs1)C2` (stereo unspecified), the % cells with GFP-LC3 spots is 19% (active) and the toxicity was 63%.
In the case of `C/C(=N/O)c1ccc(N2C(=O)C3C4C=CC(C3C2=O)C2C3C(=O)N(c5ccc(/C(C)=N/O)cc5)C(=O)C3C42)cc1` (stereo unspecified), the % cells with GFP-LC3 spots was 11.7% (inactive) and the toxicity was 14.4%.
For `O=c1c2ccccc2nnn1CSc1nnnn1-c1ccccc1`, the % cells with GFP-LC3 spots was 7.02% (inactive) and the toxicity was 5.05%.
For the compound `COc1ccc(CC(=O)NCc2nnc(SCC(=O)Nc3ncc(C)s3)n2C)cc1`, the % cells with GFP-LC3 spots was 3.99% (inactive) and the toxicity was -3.03%.
In the same order, the values of `CC(=O)NC1=NN(C(C)=O)C(C)(c2ccc(Cl)s2)S1` (stereo unspecified) are 21.9% (active) and 54.1%.
For the compound `COCCN(Cc1nc(-c2ccc(C(F)(F)F)cc2)no1)C(C)C`, the % cells with GFP-LC3 spots is 9.15% (inactive) and the toxicity was 9.9%.
In the same order, the values of `O=C(NCc1ccco1)c1nn2cccnc2c1Cl` are 2.07% (inactive) and -10.5%.
`O=C(CSc1nc2ccccc2[nH]1)c1cccs1`: the % cells with GFP-LC3 spots is 0.463% (inactive) and the toxicity is 5.37%.
In the same order, the values of `COC(=O)c1ccc(C(=O)OC)c(NC(=S)N2CCN(c3cc(Cl)ccc3C)CC2)c1` are 12.5% (inactive) and 21.9%.
Turning to `COc1ccc(CN2CN(C3CCCC3)CSC2=S)cc1`, the % cells with GFP-LC3 spots is 6.4% (inactive) and the toxicity is -8.41%.
Consider `CCOC(=O)C1=C(C)OC(N)=C(C#N)C1c1cncc(-c2ccc(F)cc2)c1` (stereo unspecified), for which the % cells with GFP-LC3 spots was 6.18% (inactive) and the toxicity was 10.5%.
For the compound `CCOC(=O)NNC(=O)c1ccc(Cl)cc1`, the % cells with GFP-LC3 spots is 2.34% (inactive) and the toxicity stood at 8.61%.
In the same order, the values of `CCOc1ccccc1/C=c1\sc2nc(-c3ccco3)nn2c1=O` are 23.9% (active) and -24.1%.
Turning to `COc1ccc(Nc2cc(C)nc(-n3nc(C)cc3C)n2)cc1`, the % cells with GFP-LC3 spots was 1.92% (inactive) and the toxicity is 48.3%.
`O=C(CSc1ncnc2c1nnn2Cc1ccc(F)cc1)NC1CCCC1`: the % cells with GFP-LC3 spots is 19.5% (inactive) and the toxicity is 3.4%.
Consider `CN(C)c1ccc(NC(=O)CSc2n[nH]c(-c3ccco3)n2)cc1`, for which the % cells with GFP-LC3 spots is 5.18% (inactive) and the toxicity turned out to be -4.21%.
For `CCCN(CCC)C(=S)Nc1cc(C(=O)OC)ccc1C(=O)OC`, the % cells with GFP-LC3 spots was 12.3% (inactive) and the toxicity came out at -2.2%.
Consider `COc1ccc(Nc2ncc(F)c(N3CCOCC3)n2)cc1`, for which the % cells with GFP-LC3 spots is 7.22% (inactive) and the toxicity amounted to 8.68%.
Turning to `COc1ccc(C(=O)OCC(=O)NCC2CCCO2)cc1[N+](=O)[O-]` (stereo unspecified), the % cells with GFP-LC3 spots is 3.86% (inactive) and the toxicity was 1.61%.
In the same order, the values of `COc1cccc2cc(S(=O)(=O)c3ccc(C)cc3)/c(=N/NS(=O)(=O)c3ccc(C)cc3)oc12` are 5.62% (inactive) and 3.69%.
On to `COc1ccc(NC(=O)COC(=O)c2ccncc2)c(OC)c1`, for which the % cells with GFP-LC3 spots is 4.41% (inactive) and the toxicity is 21.4%.
As to `COc1cc(/C=C/C2=CC(C)(C)NC(=S)N2)cc(OC)c1OC`, the % cells with GFP-LC3 spots is 1.56% (inactive) and the toxicity turned out to be 6.84%.
For `COc1ccc(NC(=O)C(Br)C(C)C)cc1` (stereo unspecified), the % cells with GFP-LC3 spots was 14.9% (inactive) and the toxicity turned out to be 8.32%.
As to `Cc1ccc(SC(C)C(=O)NCc2ccc(F)cc2)cc1` (stereo unspecified), the % cells with GFP-LC3 spots is 0.143% (inactive) and the toxicity was -15%.
With `COc1ccc2[nH]c(C)c(CCN(Cc3cccs3)C(=S)Nc3ccccc3OC)c2c1`, the % cells with GFP-LC3 spots was 12.3% (inactive) and the toxicity was 16.6%.
In the same order, the values of `COc1ccccc1C1CC(=O)n2c(nc(-c3ccccc3)c2-c2ccccc2)S1` (stereo unspecified) are 3.32% (inactive) and 1.28%.
As to `Cc1cc(C)c2c(n1)nn1c(-n3ccnc3)cc(C)nc21`, the % cells with GFP-LC3 spots was 2.18% (inactive) and the toxicity was found to be 8.53%.
Consider `N#C/C(=C/c1ccc(N2CCCCC2)o1)C(=O)NCCc1c[nH]c2ccccc12`, for which the % cells with GFP-LC3 spots is 95% (active) and the toxicity is -16.4%.
As to `O=C(Cc1ccccc1)NNS(=O)(=O)c1ccc([N+](=O)[O-])cc1`, the % cells with GFP-LC3 spots is 5.31% (inactive) and the toxicity was -4.08%.
With `CN(C)Cc1ccccc1C1(O)c2ccccc2CSc2ccccc21` (stereo unspecified), the % cells with GFP-LC3 spots was 12% (active) and the toxicity turned out to be -6.62%.
In the same order, the values of `Cc1cc(C)n(-c2cc(Oc3ccccc3)ncn2)n1` are 4.54% (inactive) and -5.5%.
Consider `Nc1nc(SCC(=O)N2CCN(S(=O)(=O)c3ccc(Cl)cc3)CC2)n[nH]1`, for which the % cells with GFP-LC3 spots was 1.97% (inactive) and the toxicity was -0.836%.
In the case of `CCN1C(=O)/C(=C\N2CCN(c3cccc(Cl)c3)CC2)SC1=S`, the % cells with GFP-LC3 spots is 4.39% (active) and the toxicity turned out to be 13.1%.
Turning to `Cc1cccn2c(=O)c(/C=C3\SC(=S)N(CC(C)C)C3=O)c(NCCCOC(C)C)nc12`, the % cells with GFP-LC3 spots was 83.5% (active) and the toxicity is 1.08%.

The values above are taken from PubChem BioAssay AID463193 (University of Pittsburgh Molecular Library Screening Center, 2010).
